# In the library only some 3.6% were active in any assay of this set; here they are far more common.
# Bead autofluor = counter-screen for toxin protease inhibitors: compound fluorescence. compound autofluorescence counterscreen, microsphere flow cytometry; hits give high values. fluorescence intensity (no concentration beside the values). 360,000 compounds, 3.1% hits; in the data active means fluorescence intensity above about 16000; inconclusive means no clear call, values can overlap the other calls
# BoNT A protease = inhibitors of Botulinum neurotoxin A light chain protease; multiplex microsphere protease substrate cleavage, flow cytometry; inhibition, % at 10 µM; 360,000 compounds, 0.17% hits; further: plate controls were buffer without enzyme for full effect and enzyme alone for no effect
# BoNT F protease = BoNT F light chain protease inhibition; inhibition, % at 10 µM; Multiplex microsphere protease cleavage assay, flow cytometry; 360,000 compounds, 0.22% hits; in the data active means inhibition above about 35%, passing the limit was not always enough; inconclusive means no clear call, values can overlap the other calls; further: plate controls were buffer without enzyme for full effect and enzyme alone for no effect
# Anthrax LF prot = anthrax lethal factor protease inhibition; P15917; multiplex microsphere protease cleavage assay, LF; inhibition, % at 10 µM; 360,000 compounds, 0.12% hits; further: plate controls were buffer without enzyme for full effect and enzyme alone for no effect
# MazF activator = activators of E. coli MazEF toxin-antitoxin RNase | FAM/BHQ RNA-DNA oligo cleavage fluorescence, 5 h | activation, % at 20 µM | 350,000 compounds, 0.32% hits | AID 504720; in the data active means activation above about 50%
# Target sequence (P0AE70 whole entry, looked up): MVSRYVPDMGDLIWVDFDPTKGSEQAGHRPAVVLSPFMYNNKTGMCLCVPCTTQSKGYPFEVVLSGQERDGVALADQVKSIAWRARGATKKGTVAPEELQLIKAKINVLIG
# * = called active by the depositor; ? = inconclusive; . = no result shown; + = active, no number. Unless noted, no stated cut-off is given here; in the data, active means inhibition above about 30%; inconclusive means no clear call, values can overlap the other calls; inactive means below that.
SMILES,Bead autofluor,BoNT A protease,BoNT F protease,Anthrax LF prot,MazF activator
CCCCOc1ccc(-c2n[nH]c(=S)n2Cc2ccccc2)cc1,3674,2.3,34.5*,-11.4,-2.3
O=S(=O)(c1ccccc1)N1CCN(C(=S)NC2CCCC2)CC1,4430,-1.0,-2.0,2.3,3.9
COc1ccccc1Oc1cc(C#N)c(C#N)cc1-n1nnc2ccccc21,22329*,1.5,2.5,-7.6,0.3
Cc1ccc(CN2CCN(/N=C/c3ccc(O)c(O)c3)CC2)cc1,3261,0.8,-1.0,16.9,-0.4
CS(=O)(=O)c1ccc(NC(=O)CCN2C(=O)C3CC=CCC3C2=O)cc1 (stereo not given),.,.,.,.,-3.0
C=CCn1ccc(O)c(Cc2ccc(Cl)cc2)c1=O,3567,-0.1,-1.2,18.6,1.1
CCc1ccc(C2=CC(c3cc(Br)ccc3F)n3ncnc3N2)cc1 (stereo not given),8197,0.2,-1.0,-0.2,-13.7
COc1cccc(CNC(=O)Cn2ncn3cccc3c2=O)c1OC,5848,-0.9,-6.5,-0.1,71.2*
N#CC1=C(N)N(c2ccccc2)C2=C(C(=O)CCC2)C1c1ccsc1 (stereo not given),16252*,0.0,-3.2,0.9,6.7
COc1ccc(CCNC(=O)C2CCN(Cc3nc(-c4cccc(Cl)c4)oc3C)CC2)cc1OC,6376,-1.1,-3.8,-3.3,5.5
O=C(NCCc1ccccc1)c1ncn[nH]1,20498*,?,-0.3,1.5,-0.5
CCc1nc2c(OCc3ccc(F)c(F)c3)cccn2c1N(C)C(=O)c1ccncc1,3679,0.3,-3.0,-11.1,.
CC(=O)N1CCN(c2ccc(NC(=O)c3ccc([N+](=O)[O-])cc3)cc2)CC1,3688,1.3,8.2,2.1,3.1
Cc1cc(/C=N/NC(=O)c2cccs2)c(C)n1-c1cnccn1,2743,3.7,47.3*,-0.2,16.9
CC(C)Nc1nc(Nc2ccc(C(N)=O)cc2)c2sccc2n1,3549,-0.2,-3.9,-2.0,.
Cc1nn2c(=O)cc(COC(=O)c3c(F)cccc3Cl)nc2s1,2932,-1.1,0.0,-5.3,1.5
Cc1ccccc1-c1nc(CN2CCCC(C(=O)NCc3cccnc3)C2)c(C)o1 (stereo not given),24766*,?,-7.7,-1.7,-5.2
Cn1cc(CCC(=O)NCc2ccc(Cl)cc2)c2ccccc21,4024,1.8,1.5,3.1,-9.7
Cc1ccc(S(=O)(=O)N(CC(=O)Nc2ccc(Cl)cc2)C(=O)N2CCN(C)CC2)cc1,5729,1.1,2.8,2.4,4.6
CC(=O)Nn1cc2c(c1-c1ccccc1)c(=O)n(C)c(=O)n2C,24616*,-2.5,-7.4,2.1,1.3
COc1ccc(NC(=O)CSc2nnc(-c3cccnc3)o2)cc1,21010*,5.2,8.7,-0.7,9.6
CN(Cc1ccccc1)C(=O)c1cnc2n(c1=O)CCS2,19652*,?,4.4,0.6,4.9
N/C(=N/OCC(=O)Nc1cccc2ccccc12)c1nonc1N,17291*,-2.3,-3.3,1.6,-4.0
O=C1/C(=C/c2cccc([N+](=O)[O-])c2)CCc2ccccc21,2014,1.8,15.7,-3.7,-13.7
COc1ccc(CCNC(=O)c2noc(C)c2[N+](=O)[O-])cc1OC,3824,-1.5,18.1,0.5,-0.2
SMILES,Bead autofluor,BoNT A protease,BoNT F protease,Anthrax LF prot,MazF activator
COc1ccc(C(=O)Nc2cc(C)nn2-c2ccc(C)cc2)cc1,3505,1.9,11.0,4.1,2.0
N#CC1=C(N)SC(N)=C(C#N)C1C1C=CCCC1 (stereo not given),19353*,1.5,3.4,-2.2,-2.2
Cc1ccc2c(C)c(C(=O)N3CCN(C4CCS(=O)(=O)C4)CC3)oc2c1C (stereo not given),4614,-0.4,7.6,-1.0,1.7
O=C(CSc1nnc(-c2ccccc2F)n1C1CC1)NCc1ccco1,9266,-1.5,-5.2,-1.8,7.6
Cc1cn([C@H]2C[C@H](O)[C@@H](/C=C/C(=O)NCc3ccc4c(c3)OCO4)O2)c(=O)[nH]c1=O,6605,-3.4,-35.9,-9.8,.
CC(C)(C)NC(=O)NC(=O)COC(=O)CCCc1c[nH]c2ccccc12,24864*,-2.8,-9.1,-3.4,-5.5
Cc1cc(C)cc(C(=O)NC(=S)Nc2cccnc2)c1,5761,-0.4,-7.3,-1.0,-6.2
O=C(CN1CCN(S(=O)(=O)c2ccccc2)CC1)Nc1ccnn1C1CCCC1,?,1.0,4.2,?,0.7
C/C(=N\NC(=O)C(O)c1ccccc1)c1ccc(Br)s1 (stereo not given),2948,1.6,8.5,-3.3,5.0
c1ccc(Cc2nnc3sc(-c4ccc5c(c4)OCO5)nn23)cc1,10869,-0.9,2.2,-2.9,4.0
Cc1cc(/C=C2\C(=O)NC(=O)N(Cc3ccccc3Cl)C2=O)c(C)n1-c1ccc(C(=O)O)cc1,4606,0.6,6.6,0.0,59.1*
C/C(=N/NC(=O)c1cnccn1)c1ccncc1,4710,-0.5,-6.5,0.7,7.3
CCc1nc2oc3ccccc3c(=O)c2c(=O)n1-c1ccc(C)cc1,.,.,.,.,-7.8
COc1cc(-c2ccc3oc(-c4ccsc4)cc(=O)c3c2)cc(OC)c1OC,4008,0.0,-5.4,-3.7,28.8
CC(C)(C)C(=O)COC(=O)c1cccc(NC(=O)c2ccco2)c1,23138*,0.9,0.6,-2.6,11.4
COc1ccc(N2C(=O)c3cccc4cccc(c34)C2=O)cc1,3095,2.5,7.2,13.1,6.8
COc1ccc(S(=O)(=O)NCc2ccc(C(=O)O)cc2)cc1,20146*,-0.5,1.1,0.4,3.0
CCOc1ccc(C2=Nn3cnnc3SC2)cc1,22944*,1.3,1.8,2.2,-18.5
Sc1oc(-c2ccccc2)cc1C=Nc1ccccc1,24473*,-2.1,-8.7,-4.1,-2.3
CCN(CC(=O)Nc1ccc(NC(C)=O)cc1)C(=O)c1ccc(Sc2nncn2C)c([N+](=O)[O-])c1,3676,0.5,-0.4,-2.3,3.7
CCC(C)C(N)C(=O)NC(CCC(=O)OCc1ccccc1)C(N)=O (stereo not given),3274,-0.6,-9.8,2.1,68.2*
CCc1ccc(NC(=O)c2cccnc2)cc1,21122*,?,-5.0,-2.3,4.0
C=CCOc1ccc(/C=N/NC(=O)CC(=O)NC2CCCCC2)cc1,3818,0.7,-25.7,6.1,514.2*
CCCn1c(SCC(=O)Nc2ccccc2C(=O)OC)nc2c1c(=O)n(C)c(=O)n2C,20496*,-1.9,-1.0,1.6,1.8
C#CCOCCOCCOCCNc1nc(N2CCN(C(=O)[C@H](CCCN=C(N)N)n3cc(C(N)[C@@H](C)CC)nn3)CC2)nc(N2CCN(C(=O)[C@H](CC(N)=O)n3cc([C@@H](N)CC(N)=O)nn3)CC2)n1 (stereo not given in full),3207,-0.3,-20.2,-9.6,15.1
COc1cccc(-n2c(SCC(=O)Nc3nc4ccccc4s3)nc3ccccc3c2=O)c1,.,.,.,.,-66.0
O=C(Nc1ccccc1)OCN1C(=O)c2ccccc2C1=O,17484*,-2.3,-6.2,-1.9,1.6

# Assay outcomes from PubChem.
